In PubChem BioAssay (NCI):
Compounds without any hit were thinned out: in the full panel of roughly 83,000, 20% have a hit.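 Negative percent growth values reflect cell death: -40 means 40% of the cells present at the start died, and -100 means all died.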 Unmarked numbers belong to inactive results. Activity calls are given as the source filed them. How the source made its calls: active means growth percent below 10; inactive means the rest.

Tested on: SK-MEL-28 melanoma
Test: NCI-60 one-dose screen, 48 h (100 = growth as untreated, 0 = no growth, -100 = all killed)
Conditions: 10 µM

| SMILES | growth |
| --- | --- |
| Cc1ccc2sc3c(NCCCNCCO)nc4ccccc4c3c(=O)c2c1 | 79.8% |
| NCCOc1ncccc1/C=C1\c2ccccc2-c2ccc(F)cc21 | 70.2% |
| CNCCNc1nc2ccccc2c2c(=O)c3cc(OC)ccc3sc12 | 74.6% |
| CC(C)c1ccc(S(=O)(=O)NC(=O)NC2CCCC2)cc1 | 103% |
| COc1cc(/C=C2\CN(C)C/C(=C\c3cc(CN4CCCC4)c(O)c(OC)c3)C2=O)cc(CN2CCCC2)c1O | 90.7% |
| Nc1ccccc1-c1ccc(-c2ccc(Cl)cc2)c2c1[nH]c1ccccc12 | 97.1% |
| O=C(Cn1cc(COc2ncnc3c2cnn3-c2ccccc2)nn1)Nc1ccccn1 | 97.3% |
| NCCOc1ccccc1/C=C1\c2ccccc2-c2ccc([N+](=O)[O-])cc21 | 48% |
| COc1cc(/C(C#N)=C/c2nc3c(N4CCOCC4)nc(Cl)nc3n2C)cc(OC)c1OC | 46% |
| Cc1ccc2cccc(Oc3ccc(Nc4ncnc5onc(-c6ccccc6)c45)cc3)c2n1 | 80.1% |
| COC(=O)/C(CCC=C(C)C)=C1\[C@@H](OC(C)=O)C[C@@]2(C)[C@H]1C[C@@H](O)[C@H]1[C@@]3(C)CC[C@H](NCc4ccccc4)[C@@H](C)[C@@H]3CC[C@@]12C | 74.6% |
| COc1cc(/C=C/C(=O)c2ccc(Cl)cc2)cc(CN2CCCCC2)c1O | 97.9% |
| O=C(/C=C/c1ccc(Cl)cc1)c1ccc(Nc2nc(NCCO)nc(Nc3ccc(Cl)cc3)n2)cc1 | 78.1% |
| CN1CCN(Cc2ccc(NC(=O)c3[nH]ncc3Nc3cc(OC4CCCC4)ncn3)cc2)CC1 | 53.1% |
| Cn1c(/C=C(\C#N)c2ccccc2)nc2c(N3CCOCC3)nc(Cl)nc21 | -78.6% (active) |
| CCN1C(=O)N(CC)C2Nn3c(s/c(=C\c4ccccc4F)c3=O)=NC21 (centres undefined) | 54.2% |
| Cc1ccccc1CNC(=O)C1CN(c2ccc(Cl)cc2)N(c2ccc(Cl)cc2)C1=O (centres undefined) | 91% |
| CCCCC1CCc2cccc3c(SCC(=O)N(C)c4ccc(Cl)cc4)cc[n+]1c23 (centres undefined) | 105% |
| Clc1ccc(Oc2ccc(Nc3ncnc4onc(-c5ccccc5)c34)cc2)c(Cl)c1 | 102% |
| O=C(O)c1cn(C2CC2)c2cc(N3CCN(C(=O)C[n+]4ccccc4)CC3)c(F)cc2c1=O | 112% |

| SMILES | growth |
| --- | --- |
| O=C(CSc1nc2ccccc2c(=O)n1-c1ccccc1)Nc1ccc(C(=O)/C=C/c2ccc(Cl)cc2)cc1 | 106% |
| Cc1nc(Nc2cn[nH]c2C(=O)Nc2ccc(CN3CCN(C)CC3)cc2)c2ccsc2n1 | 107% |
| CN1C(=O)N(C)C2Nn3c(s/c(=C4\C(=O)N(CCc5ccccc5)c5ccccc54)c3=O)=NC21 (centres undefined) | 76.4% |
| O=C(/C=C/c1ccc(C(F)(F)F)cc1)c1ccc(Nc2nc(NCCO)nc(N3CCOCC3)n2)cc1 | 94.1% |
| COc1cc(/C=C/C(=O)c2ccc(Nc3nc(NCCO)nc(N4CCOCC4)n3)cc2)cc(OC)c1OC | 48.4% |
| COc1cc(/C=C2\CN(S(=O)(=O)c3ccccc3)C/C(=C\c3cc(CN4CCCC4)c(O)c(OC)c3)C2=O)cc(CN2CCCC2)c1O | 10.5% |
| O=c1c2cc(F)ccc2sc2c(Nc3ccncc3)nc3ccccc3c12 | 87.7% |
| O=c1c2cc(F)ccc2sc2c(NCCN3CCCC3)nc3ccccc3c12 | 71.6% |
| CNC(=O)c1cc(Oc2ccc(CC(=O)Nc3cc(C(C)(C)C)cn3C)cc2)ccn1 | 79.8% |
| COc1cc2nc(NC3CCCC3)nc(NC3CCN(C(C)C)CC3)c2cc1OC | 87.1% |
| O=C(NCc1ccco1)C1CN(c2ccc(Cl)cc2)N(c2ccc(Cl)cc2)C1=O (centres undefined) | 66.2% |
| COc1cccc2cc(N(C)c3nc(C)nc4ccsc34)ccc12 | 58.9% |
| CN1C(=O)N(C)C2(c3ccccc3)OC(=S)NC12c1ccccc1 (centres undefined) | 102% |
| Nc1nc(-c2cnccn2)nn1-c1nc2ccccc2s1 | 104% |
| COc1ccc(N)c(-c2cc3c(c4c2[nH]c2ccc(OC)cc24)CCCC3)c1 | 97.7% |
| COc1cccc(/C(C#N)=C/c2nc3c(N4CCOCC4)nc(Cl)nc3n2C)c1 | -77.5% (active) |
| O=c1c(-c2nc3ccccc3[nH]2)cc2ccccc2n1Cc1cn(Cc2ccc(N3CCOCC3)cc2)nn1 | 76.2% |
| Cn1c2c(c(=O)[nH]c1=O)NC1=C(C(=O)c3ccccc31)C1(C=C(O)c3ccccc31)N2 (centres undefined) | 148% |
| COC(=O)/C(CCC=C(C)C)=C1\[C@@H](OC(C)=O)C[C@@]2(C)[C@H]1C[C@@H](O)[C@H]1[C@@]3(C)CC[C@H](NCCCNCCCCNCCCN)[C@@H](C)[C@@H]3CC[C@@]12C | 19.9% |
